Source: PubChem (National Center for Advancing Translational Sciences (NCATS))
Compounds with a hit are over-represented: about 0.74% of the library has one in this group of screens.
PINK1 modulator: modulators of PINK1 expression. PINK1 immunofluorescence, high-content cytometry, 24 h. Potency, µM (titrated, usually from 76.6 µM), without a hit: at the top dose activation (PINK1 increase), most hits filed as activators. 410,000 compounds, 0.2% hits; active means well fitted activation curve with a large enough effect; inconclusive means small, poorly fitted or top-dose-only effect; cell line not stated here; further: potency means the concentration at half of the fitted maximal effect; % of control where 0% means no effect; nearly all actives have a fitted effect of over 65% in size
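A stable cell line was treated with compounds at 5 concentrations for 24 hours, with CCCP as control. PINK1 levels and mitochondrial localization were measured by immunofluorescence with mitochondrial, cell and nuclear markers after fixation, read by laser-scanning cytometry.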
Vif-APOBEC3F blk: inhibitors of Vif-A3F interaction. HeLa A3F-eYFP + Vif (tagged APOBEC3F with the HIV-1 protein that degrades it), YFP fluorescence increase. Potency, µM (highest dose often 46.1 µM), for the others: at the top dose activity, negative = active. 390,000 compounds, 0.2% hits. AID 602313; further: potency means the concentration at half of the fitted maximal effect; % of control where 0% means no effect; nearly all actives have a fitted effect of over 65% in size
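HeLa cells stably expressing Vif plus C-terminally eYFP-tagged A3F were seeded, incubated overnight at 37 deg C, dosed with compound, incubated overnight again at 37 deg C. Yellow fluorescence (Ex 488/Em 500-530) reported blocked Vif-mediated A3F-eYFP degradation.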
pAkt inh: inhibitors of Akt phosphorylation. 360,000 compounds, 0.32% hits. activity change, % for hits at 50 µM. Neuro2A IGF-stimulated pAkt S473 HTRF, 20 min; active compounds read low; in the data active means activity change below about -80%; inconclusive means mostly about -51% to -80%; further: on the % scale 0 is the no-effect control and ±100 the full control effect
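Neuro2A cells (4,500/well, DMEM with 0.5% FBS) were treated with compound at a single 50 µM final concentration, stimulated with 6 nM IGF for 20 min at 37 °C, and lysed. Phospho-Akt Ser473 was read by HTRF as 665/615 ratio ×10^4.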
Glioma ERSR ind: induces the endoplasmic reticulum stress response in human glioma cells. U87-MG GRP78 promoter luciferase reporter, 16 h. Potency, µM, for the others: at the highest dose activation, usual class: activators. 420,000 compounds, 0.02% hits. AID 602332; further: potency means the concentration at half of the fitted maximal effect; series mostly up to about 76 µM; % of control where 0% means no effect; nearly all actives have a fitted effect of over 35% in size
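Stably transfected U87-MG human glioma cells carrying a GRP78-based luminescent sensor were seeded at 1000 cells/well, pin-dosed with compounds and incubated 16 h. Luciferase reagent was then added, and end-point luminescence was read after 10 min at room temperature.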
LDHA block: LDHA (human) enzyme inhibition; activity change, % (values are at about 110 or 230 µM); P00338; purified LDHA, NADH/diaphorase-resazurin fluorescence; active compounds read low; 480,000 compounds, 0.15% hits; in the data active means activity change below about -30%; inconclusive means mostly about -25% to -30%;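 further: plate controls were DMSO wells for no effect and wells without enzyme for full effect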
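Enzyme activity of human lactate dehydrogenase 5 (2 nM; 0.06 mM NADH, 0.2 mM pyruvate, 5 min, RT) is measured via a resazurin/diaphorase fluorescence readout of residual NADH.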
Vif-A3G inh: Vif-A3G binding inhibition; Q9HC16; HeLa A3G-eYFP + Vif (tagged APOBEC3G with the HIV-1 protein that degrades it), YFP fluorescence, overnight; Potency, µM (top dose mostly 46.1 µM), without a hit: at the highest dose activity, negative = active, most hits filed as inhibitors; 410,000 compounds, 0.076% hits; AID 602310; further: potency means the concentration at half of the fitted maximal effect; on the % scale 0 is the no-effect control and ±100 the full control effect; nearly all actives have a fitted effect of over 60% in size
Target sequence (Q9HC16 whole entry, looked up): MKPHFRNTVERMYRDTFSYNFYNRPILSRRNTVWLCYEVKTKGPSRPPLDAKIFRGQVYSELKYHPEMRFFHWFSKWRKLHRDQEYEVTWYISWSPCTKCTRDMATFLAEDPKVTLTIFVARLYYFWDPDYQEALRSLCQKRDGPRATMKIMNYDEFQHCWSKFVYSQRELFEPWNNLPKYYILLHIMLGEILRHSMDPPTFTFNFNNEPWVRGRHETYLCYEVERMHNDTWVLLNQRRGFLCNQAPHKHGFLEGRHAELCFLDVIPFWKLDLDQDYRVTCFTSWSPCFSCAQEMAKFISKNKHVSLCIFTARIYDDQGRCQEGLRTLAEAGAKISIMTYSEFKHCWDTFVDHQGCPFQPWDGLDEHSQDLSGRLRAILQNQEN
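Read-out is eYFP fluorescence (Ex 488/Em 500-530) from Vif-expressing HeLa A3G-eYFP cells; more signal means A3G escaped Vif-mediated degradation. Cells plated overnight, compound pinned in, incubated overnight at 37 deg C.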
Numbers without * were called inactive; i = inactive; ? = inconclusive; . = no result given; ! = a repeat was not active; [ ] = another dose, or the depositor's remark. Unless noted, the call rests on the fitted dose curve; in most records, active means well fitted curve in the direction sought with a large enough effect; inconclusive means small, poorly fitted or top-dose-only effect, or another doubt; inactive means no such curve, though single readings can be large; an effect the other way counts as inactive or inconclusive.

SMILES | PINK1 modulator | Vif-APOBEC3F blk | pAkt inh | Glioma ERSR ind | LDHA block | Vif-A3G inh
COc1ccccc1NC(=O)CSc1nc(N)c(C#N)cc1C#N | -2.9% | -3.1% | i | -5.7% | -0.7 | -1.4%
c1ccc(CSc2ccc(-c3ccccn3)nn2)cc1 | 3.1% | 1.3% | i | -12.0% | -9.0 | -6.1%
Nc1nc(N2CCOCC2)nc2c1C(C(=O)Nc1ccc(Cl)cc1)CC(=O)N2 (stereo not drawn) | . | . | . | . | 8.4 | .
C=CCSc1nncn1/N=C/c1ccc(OC)cc1 | -1.2% | 8.3% | -103.2%* | 4.9% | 2.4 | -7.1%
CC1CCC(NC(=O)CSc2ncnc3c2cnn3-c2ccccc2)CC1 (stereo not drawn) | . | . | . | . | -5.4 | .
COc1cccc(-c2nn(-c3ccccc3)cc2C(=O)NCC(C)(C)N2CCOCC2)c1 | . | . | . | . | -30.5* | .
CCOC(=O)c1sc(C)nc1C | . | . | . | . | -1.4 | .
CCC(=O)N1CCc2cc(Br)c(S(=O)(=O)CCC(=O)NCCC(C)C)cc21 | . | . | . | . | -10.6 | .
CC(=O)Oc1ccccc1C(=O)Oc1cccc(C)c1 | . | . | . | . | -3.8 | .
CCOC(=O)c1c(/N=C/C2=C(O)CCCC2=O)sc(C)c1C | 4.8% | -27.0% | i | -7.0% | 8.1 | -0.6%
CC1=Nc2ccccc2/C1=C/c1sc(=N)n(-c2nccs2)c1O | ? | ? | i | -18.0% | -7.7 | 12.6µM*
CC(=O)Nc1sc2c(c1C(c1cccs1)N1CCOCC1)CCCC2 (stereo not drawn) | 3.0% | -3.3% | -109.6%* | 2.9% | -4.5 | -1.2%
COc1ccc(NC(=O)C23CCC(=O)N2c2ccccc2C(=O)N3)cc1Cl (stereo not drawn) | . | . | . | . | 0.2 | .
Cc1cc(C)n(-c2ccc(C(=O)OCC(=O)NC3CCS(=O)(=O)C3)cc2)n1 (stereo not drawn) | . | . | . | . | -30.4* | .
Brc1ccc(C2=NOC(c3ccc(Br)cc3)C2)cc1 (stereo not drawn) | . | . | . | . | 5.4 | .
COC(=O)c1ccc(C2CC(=O)Nc3c2cc(Br)c2ccccc32)cc1 (stereo not drawn) | . | . | . | . | -35.0* | .
CCCCn1c(SCC(=O)Nc2ccc(NC(C)=O)cc2)nc2ccccc2c1=O | 9.3% | 11.6% | i | -7.8% | -16.1 | -7.2%
Cc1[nH]c2ccccc2c1/C=C/c1ccc2ccccc2n1 | . | . | . | -5.9% | . | 11.2µM*
C#CCSc1nc(-c2cccs2)ccc1C#N | 4.0% | 2.82µM* | i | 5.2% | -9.5 | -23.8%
Cc1cccc(C)c1Nc1sc(C(=O)c2ccccc2)c(N)c1C(=O)Nc1ccc(F)cc1 | 44.7µM* | -20.2% | . | ? | 3.7 | -6.0%
CC1CC(C)(C)Nc2ccc(OC(=O)c3ccco3)cc21 (stereo not drawn) | -1.5% | 31.6µM* | . | -15.0% | 6.4 | 22.4µM*
Cc1ccc(NC(=O)CSc2nnc(C)c(=O)n2N)c(C)c1 | 2.6% | 4.3% | i | -3.7% | -37.5* | -2.1%
Cc1ccc([C@H]2C(C#N)=C(N)Oc3cc(C)oc(=O)c32)o1 | 5.1% | -9.7% | i | -12.1% | -0.3 | -5.8%
CCc1ccc(NC(=O)CCc2nnc3ccc(NCc4cccnc4)nn23)cc1 | . | . | . | . | 2.9 | .
CS(=O)(=O)c1ccc2nc(NC(=O)c3ccc(Cl)cc3)sc2c1 | 8.3% | 4.5% | i | 1.3% | -7.6 | -1.9%
SMILES | PINK1 modulator | Vif-APOBEC3F blk | pAkt inh | Glioma ERSR ind | LDHA block | Vif-A3G inh
CCN(CC)S(=O)(=O)c1ccc(Cl)c(C(=O)Nc2nncs2)c1 | 0.3% | 6.0% | -102.7%* | 1.6% | -0.9 | -2.1%
Cc1ccc(C)c2c(=O)cc(CSc3nnc(-c4ccccc4)n3C)[nH]c12 | . | . | . | . | -23.9 | .
CCCOc1ccc(N)cc1N | 18.4% | 22.4µM* | i | -12.0% | 31.8 | ?
O=C(N/N=C/c1ccc([N+](=O)[O-])s1)c1ccccc1 | -1.4% | -0.3% | i | -11.6% | -62.8* | -7.5%
CC(=O)Nc1ccc(S(=O)(=O)Nc2cccn(Cc3ccc(C)cc3)c2=O)cc1 | 0.0% | 9.5% | i | -4.7% | -1.6 | 0.9%
CC(C)CNC(=O)C1CCN(c2oc(-c3ccco3)nc2C#N)CC1 | . | . | . | . | 3.3 | .
O=C(O)c1cccc(-n2cccc2/C=C2/NC(=O)N(c3ccc(Cl)cc3)C2=O)c1 | 1.3% | 12.6% | i | 0.5% | -20.5 | -6.0%
Brc1ccc(CSc2ccc(-c3ccccn3)nn2)cc1 | . | . | . | . | -31.1* | .
Cc1nonc1NC(=O)CSc1nc2c(C)cccc2cc1C#N | 44.7µM* | 7.94µM* | i | 4.2% | -2.4 | ?
O=C(NC(=S)N1CCN(C2CCCCC2)CC1)c1ccccc1 | 2.5% | 22.4µM* | i | 3.6% | -10.3 | 3.9%
Cn1c(SCC(=O)c2ccccc2)nc2cccnc21 | 3.7% | -8.1% | i | -2.5% | -1.4 | 2.2%
COc1ccc(F)cc1S(=O)(=O)NC1CC(C)(C)NC(C)(C)C1 | -1.6% | 4.6% | -112.2%* | -2.1% | -9.6 | 3.8%
COc1ccc(C(=O)N/N=C/c2ccc(OC)c(CSc3ccccn3)c2)cc1 | 1.2% | 3.6% | i | 0.4% | -1.8 | 1.7%
Cc1ccc(-n2sc3ccccc3c2=O)cc1 | -0.7% | 0.9% | i | -9.3% | -35.4* | -13.8%
Cn1cc(B2OC(C)(C)C(C)(C)O2)cn1 | . | . | . | . | 6.4 | .
CCC(C)Sc1cc(-c2nc3cc(C)ccn3c2NC2CCCCC2)ccc1OC (stereo not drawn) | 12.6µM* | ? | i | 1.4% | 5.9 | ?
O=C(CSc1nnc(CNc2ccc(Cl)cc2)n1Cc1ccccc1)NCc1ccco1 | -1.4% | -10.1% | -108.6%* | -4.3% | 5.3 | 0.5%
COc1ccc(C(=O)/C=C/Nc2ccc([N+](=O)[O-])cc2C)c(OC)c1 | ? | 22.4µM* | i | 0.8% | 2.7 | -2.8%
Cn1c(/C=C/c2ccc([N+](=O)[O-])o2)nc2ccccc2c1=O | 7.4% | 11.2µM* | i | -9.5% | 1.8 | 2.82µM*
COc1ccc2oc(=Nc3ccccc3)c(-c3nc4ccccc4[nH]3)cc2c1 | -1.1% | 11.2µM* | i | 3.0% | -1.6 | -27.9%
CCn1c(CSc2nc3ccccc3[nH]2)nc2cc(C(=O)O)ccc21 | 4.2% | -12.1% | i | -2.0% | -30.0* | 0.2%
COc1ccc(OCCOC(=O)c2[nH]c3c(c2C)C(=O)CCC3)cc1 | . | . | . | . | 4.4 | .
N#C/C(=C(/O)c1ccccc1F)c1nc2cc(C(F)(F)F)ccc2s1 | ? | -1.9% | i | 4.2% | -0.2 | -1.5%
CN1CCN(Cc2cc(=O)oc3ccc(Cl)cc23)CC1 | -3.1% | -6.1% | -103.7%* | -2.9% | -7.3 | -2.5%
COc1ccc(C(=O)/C=C/Nc2cc(C)on2)c(OC)c1 | -15.7%[38.3 µM] | 9.5% | i | 10.8% | -2.5 | -3.9%
